# Test results reported in the supplement of paper PMC8728848.
# The sample as a whole holds a higher share of the strongest signals than the screen did.
# B1: 3FTT (Staphylococcus aureus), Q5HCZ5 (protein)
# chain: MTEKEKMLAEKWYDANFDQYLINERARAKDICFELNHTRPSATNKRKELIDQLFQTTTDNVSISIPFDTDYGWNVKLGKNVYVNTNCYFMDGGQITIGDNVFIGPNCGFYTATHPLNFHHRNEGFEKAGPIHIGSNTWFGGHVAVLPGVTIGEGSVIGAGSVVTKDIPPHSLAVGNPCKVVRKIDNDLPSETLNDETIK
# Key:
# Test in all cases: glycan array binding signal (z-score within array); higher = stronger binding
# Details in all cases: glycan notation: IUPAC condensed, linker removed
# [1] = biological target: Fuc(a1-2)Gal(b1-3)GalNAc(a1-3)[Fuc(a1-2)]Gal(b1-4)GlcNAc
# Outline: (§1)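 Arrays were curated from the Consortium for Functional Glycomics database, 3228 in total, and kept only where the protein sequence was available. Binding is expressed as a within-array Z-score. This score was averaged across arrays of the same protein sequence at different concentrations or buffers and across linkers, and negative values can be read as non-binding.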
# [2] = biological target: Fuc(a1-2)Gal(b1-3)GalNAc(b1-3)Gal
# Outline: as §1
# [3] = biological target: Fuc(a1-2)Gal(b1-3)GlcNAc(b1-3)Gal(b1-4)Glc
# Outline: as §1
# [4] = biological target: Fuc(a1-2)Gal(b1-3)GlcNAc(b1-3)[Neu5Ac(a2-6)Gal(b1-4)GlcNAc(b1-6)]Gal(b1-4)Glc
# Outline: as §1
# [5] = biological target: Fuc(a1-2)Gal(b1-4)[Fuc(a1-3)]GlcNAc(b1-2)Man(a1-3)[Fuc(a1-2)Gal(b1-4)[Fuc(a1-3)]GlcNAc(b1-2)Man(a1-6)]Man(b1-4)GlcNAc(b1-4)GlcNAc
# Outline: as §1
# [6] = biological target: Fuc(a1-2)Gal(b1-4)[Fuc(a1-3)]GlcNAc(b1-3)GalNAc
# Outline: as §1
# [7] = biological target: Fuc(a1-2)[GalNAc(a1-3)]Gal(b1-3)GlcNAc(b1-2)Man(a1-3)[Fuc(a1-2)[GalNAc(a1-3)]Gal(b1-3)GlcNAc(b1-2)Man(a1-6)]Man(b1-4)GlcNAc(b1-4)GlcNAc
# Outline: as §1
# [8] = biological target: Fuc(a1-2)[GalNAc(a1-3)]Gal(b1-3)GlcNAc(b1-2)Man(a1-3)[Fuc(a1-2)[GalNAc(a1-3)]Gal(b1-3)GlcNAc(b1-2)Man(a1-6)]Man(b1-4)GlcNAc(b1-4)[Fuc(a1-6)]GlcNAc
# Outline: as §1
# [9] = biological target: Fuc(a1-2)[GalNAc(a1-3)]Gal(b1-4)GlcNAc(b1-3)Gal(b1-4)GlcNAc
# Outline: as §1
# [10] = biological target: Fuc(a1-3)[Gal(b1-4)]GlcNAc(b1-6)GalNAc
# Outline: as §1
# [11] = biological target: Gal(a1-4)Gal(b1-3)GlcNAc(b1-2)Man(a1-3)[Gal(a1-4)Gal(b1-3)GlcNAc(b1-2)Man(a1-6)]Man(b1-4)GlcNAc(b1-4)GlcNAc
# Outline: as §1
# [12] = biological target: Gal(a1-4)Gal(b1-4)Glc
# Outline: as §1
# [13] = biological target: Gal(b1-3)Gal(b1-4)GlcNAc
# Outline: as §1
# [14] = biological target: Gal(b1-3)GalNAc
# Outline: as §1
# [15] = biological target: Gal(b1-3)[Fuc(a1-4)]GlcNAc(b1-2)Man(a1-3)[Gal(b1-3)[Fuc(a1-4)]GlcNAc(b1-2)Man(a1-6)]Man(b1-4)GlcNAc(b1-4)GlcNAc
# Outline: as §1
# [16] = biological target: Gal(b1-3)[Fuc(a1-4)]GlcNAc(b1-3)Gal(b1-4)GlcNAc
# Outline: as §1
# [17] = biological target: Gal(b1-4)GlcNAc(b1-2)Man(a1-3)[Man(a1-6)]Man(b1-4)GlcNAc(b1-4)GlcNAc
# Outline: as §1
# [18] = biological target: Gal3S(b1-4)Glc6S
# Outline: as §1
# [19] = biological target: GalNAc(b1-3)Gal
# Outline: as §1
# [20] = biological target: GalNAc(b1-4)GlcNAc(b1-2)Man(a1-3)[GalNAc(b1-4)GlcNAc(b1-2)Man(a1-6)]Man(b1-4)GlcNAc(b1-4)GlcNAc
# Outline: as §1
# [21] = biological target: GlcNAc(a1-4)Gal(b1-4)GlcNAc(b1-3)Gal(b1-4)GlcNAc
# Outline: as §1
# [22] = biological target: GlcNAc(b1-2)[GlcNAc(b1-6)]Man(a1-6)[GlcNAc(b1-2)Man(a1-3)]Man(b1-4)GlcNAc(b1-4)GlcNAc
# Outline: as §1
# [23] = biological target: GlcNAc(b1-3)[GlcNAc(b1-6)]GalNAc
# Outline: as §1
# [24] = biological target: Kdn(a2-3)Gal(b1-4)[Fuc(a1-3)]GlcNAc
# Outline: as §1
# [25] = biological target: Kdn(a2-6)Gal(b1-4)GlcNAc
# Outline: as §1
# [26] = biological target: Man(a1-2)Man(a1-2)Man(a1-3)Man
# Outline: as §1
# [27] = biological target: Man(a1-2)Man(a1-2)Man(a1-6)[Man(a1-3)]Man
# Outline: as §1
# [28] = biological target: Man(a1-2)Man(a1-3)[Man(a1-2)Man(a1-6)]Man(a1-6)[Man(a1-2)Man(a1-2)Man(a1-3)]Man
# Outline: as §1
# [29] = biological target: Neu5Ac(a2-3)Gal(b1-3)GlcNAc(b1-3)GalNAc
# Outline: as §1
# [30] = biological target: Neu5Ac(a2-3)Gal(b1-3)[Neu5Ac(a2-6)]GalNAc
# Outline: as §1
binder,measurement,setting,value
B1,glycan array binding signal (z-score),[1],-0.281
same,glycan array binding signal (z-score),[2],1.06
same,glycan array binding signal (z-score),[3],-0.165
same,glycan array binding signal (z-score),[4],-0.004
same,glycan array binding signal (z-score),[5],0.815
same,glycan array binding signal (z-score),[6],1.26
same,glycan array binding signal (z-score),[7],0.032
same,glycan array binding signal (z-score),[8],0.227
same,glycan array binding signal (z-score),[9],-0.09
same,glycan array binding signal (z-score),[10],0.714
same,glycan array binding signal (z-score),[11],-0.237
same,glycan array binding signal (z-score),[12],-0.171
same,glycan array binding signal (z-score),[13],0.256
same,glycan array binding signal (z-score),[14],-0.105
same,glycan array binding signal (z-score),[15],19.9
same,glycan array binding signal (z-score),[16],-0.017
same,glycan array binding signal (z-score),[17],-0.261
same,glycan array binding signal (z-score),[18],0.798
same,glycan array binding signal (z-score),[19],-0.332
same,glycan array binding signal (z-score),[20],5.95
same,glycan array binding signal (z-score),[21],0.607
same,glycan array binding signal (z-score),[22],-0.134
same,glycan array binding signal (z-score),[23],-0.288
same,glycan array binding signal (z-score),[24],0.16
same,glycan array binding signal (z-score),[25],-0.292
same,glycan array binding signal (z-score),[26],-0.082
same,glycan array binding signal (z-score),[27],-0.073
same,glycan array binding signal (z-score),[28],-0.089
same,glycan array binding signal (z-score),[29],-0.066
same,glycan array binding signal (z-score),[30],-0.057
